Shown are actives, neighbours in structure and some others; about 4.8% of the full set was active somewhere.
Calb FLC: C. albicans growth inhibition with fluconazole, primary screen, CaCi-2 strain, Alamar Blue fluorescence. growth inhibition, % (concentration not given with the values). 300,000 tested, 0.57% active. AID 1979, 2009. C. albicans CaCi-2 (fluconazole-resistant clinical isolate) + fluconazole, 48 h;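 active means growth inhibition above about 58% in most replicates, limit read from the data, passing the limit was not always enough; inconclusive means exactly half the replicates above a set limit; inactive means most replicates below a set limit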;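 further: all wells also contain fluconazole at 8 µg/ml as a sub-toxic cotreatment; 0% = median of DMSO wells and 100% = median of geldanamycin control wells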
Beta apoptosis: inhibitors of cytokine-induced beta cell apoptosis, primary screen, luminescence. INS-1E cytokine-induced death, ATP luminescence, 48 h; percent of positive-control rescue, neutral wells zero. protection from apoptosis, % (no concentration beside the values). 300,000 tested, 0.8% active. AID 435005, 2010;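 active means Every replicate reaches about 75%, or at least half do and their mean reaches it too, limit read from the data; inconclusive means At least half of replicates reach the limit but their mean does not; inactive means Under half of replicates reach the limit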;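 further: 0% = cytokine-treated negative control wells and 100% = positive control rescue; higher means more ATP so stronger rescue from cytokine killing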
Mdm2-MdmX inh: inhibitors of human Mdm2-MdmX association, primary screen, cell-based, luminescence, split luciferase, SaOS-2, uHTS; Protein Mdm4 (Homo sapiens) + E3 ubiquitin-protein ligase Mdm2 (Homo sapiens), …; inhibition, % at 8 µM; SaOS-2 split-luciferase Mdm2/MdmX complementation; 330,000 tested, 3% active; AID 485346, 2010;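 active means inhibition of at least 50% at 8 µM in the primary screen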
Target sequence (O15151 whole entry, looked up): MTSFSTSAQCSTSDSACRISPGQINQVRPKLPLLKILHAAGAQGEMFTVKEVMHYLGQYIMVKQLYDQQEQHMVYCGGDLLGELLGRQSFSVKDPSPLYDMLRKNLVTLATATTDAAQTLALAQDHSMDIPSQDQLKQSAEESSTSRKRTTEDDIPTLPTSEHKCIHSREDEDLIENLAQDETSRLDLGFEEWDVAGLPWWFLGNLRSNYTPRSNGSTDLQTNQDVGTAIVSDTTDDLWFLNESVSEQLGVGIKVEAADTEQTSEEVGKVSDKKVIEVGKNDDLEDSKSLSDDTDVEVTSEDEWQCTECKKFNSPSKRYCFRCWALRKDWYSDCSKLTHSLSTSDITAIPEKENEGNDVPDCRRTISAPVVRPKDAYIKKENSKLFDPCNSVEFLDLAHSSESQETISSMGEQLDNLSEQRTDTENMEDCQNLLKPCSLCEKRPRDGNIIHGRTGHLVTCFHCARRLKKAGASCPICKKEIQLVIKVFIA
Target sequence (Q00987 whole entry, looked up): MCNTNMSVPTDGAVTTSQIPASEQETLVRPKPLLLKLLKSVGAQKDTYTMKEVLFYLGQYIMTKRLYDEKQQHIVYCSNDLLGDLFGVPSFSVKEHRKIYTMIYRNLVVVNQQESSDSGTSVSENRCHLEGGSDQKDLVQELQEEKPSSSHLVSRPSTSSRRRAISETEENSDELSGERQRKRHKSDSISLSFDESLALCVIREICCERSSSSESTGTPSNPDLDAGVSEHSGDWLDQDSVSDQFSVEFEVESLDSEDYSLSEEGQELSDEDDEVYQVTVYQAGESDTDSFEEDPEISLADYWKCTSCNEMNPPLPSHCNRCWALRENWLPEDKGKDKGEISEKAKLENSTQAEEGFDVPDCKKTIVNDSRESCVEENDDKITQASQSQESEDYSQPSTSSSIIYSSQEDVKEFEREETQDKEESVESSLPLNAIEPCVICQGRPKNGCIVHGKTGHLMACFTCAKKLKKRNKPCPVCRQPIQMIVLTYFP
MPTP block: mitochondrial permeability transition pore inhibitors, primary screen, biochemical, isolated mouse mitochondria, absorbance | Ca2+ swelling absorbance, 30 min | 360,000 tested, 1.4% active | inhibition, % at 10 µM;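 active means inhibition of 50% or more, scaled per plate between neutral and stimulator controls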;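 further: 0% = DMSO wells given calcium and 100% = 1 mM EGTA wells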
CSC inhib: cancer stem cell viability inhibitors, primary screen, luminescence; AID 2717, 2010; 300,000 tested, 1.1% active; inhibition, % at 7.5 µM; cancer stem cell-like cells viability; in the data active means inhibition above about 75%; inconclusive means no clear call, values can overlap the other calls; tested in HMLE shEcad cells
Mdm2-MdmX conf: Mdm2-MdmX complex disruptors, retested hits, confirmation, luminescence, single concentration; AID 489028, 2010; shares compounds with Mdm2-MdmX inh; 10,000 tested, 55% active; inhibition, % at 8 µM; Mdm2-MdmX binding, luminescent assay; in the data active means inhibition above about 40%
FLuc counter: full-length luciferase signal inhibition, confirmation, counter-screen for Mdm2/MdmX interaction inhibitor project, cell-based, single concentration, SaOS-2 | shares compounds with Mdm2-MdmX inh | SaOS-2 full-length luciferase counterscreen, luminescence | inhibition, % at 8 µM | 6,200 tested, 77% active | AID 504607, 2011;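 active means mean inhibition at 8 µM reaching about 37%, which flags the compound as non-specific, limit read from the data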;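 further: p53-null SaOS-2 cells with luciferase driven by a doxycycline-inducible promoter; compound on cells about two nights before reading with doxycycline added after day one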
An asterisk follows results filed as active; ? = inconclusive; . = no result shown.

SMILES	Calb FLC	Beta apoptosis	Mdm2-MdmX inh	MPTP block	CSC inhib	Mdm2-MdmX conf	FLuc counter
COc1cc(OC)c2c(-c3cccc(-c4ccc(F)c(Cl)c4)c3)cc(=O)oc2c1	.	.	72*	1	.	61*	43*
Cc1ccc(Sc2c(CO)c(-c3ccccc3)nn2C)cc1	-2	34	51*	0	-4	47*	92*
CC1CC(N(C(=O)c2ccco2)c2ccccc2)c2ccccc2N1C(=O)c1ccco1 (configuration not stated)	-10	0	4	3	-6	.	.
COc1cc(/C=C(\C#N)C(=O)NC2CCCCC2C)ccc1OS(=O)(=O)c1ccc(C)cc1 (configuration not stated)	-4	18	100*	5	157*	38	.
COc1ccc(C(CNC(=O)c2ccc(S(=O)(=O)N3CC(C)CC(C)C3)cc2)N(C)C)cc1 (configuration not stated)	.	6	51*	7	34	17	.
CCN(C(=O)COC(=O)c1ccc2c(c1)OCO2)c1ccc(F)cc1	.	-4	16	0	-20	.	.
Cc1cc(C(=O)CN2C(=O)c3ccccc3S2(=O)=O)c(C)n1-c1ccccc1	-8	0	57*	-3	-7	32	.
S=C(NCCNCc1ccccc1)NC1CCCCC1	-4	19	51*	.	47	11	.
COc1ccc(NS(=O)(=O)c2cccc(C(=O)NNC(=O)c3ccccc3O)c2)cc1	-3	-1	53*	6	36	56*	58*
CCOc1ccc(CN(C)C(=O)CCl)cc1	-3	2	56*	2	-12	22	.
CSC(C(=O)c1cc2ccccc2o1)c1ccccc1 (configuration not stated)	-1	-11	-1	0	12	.	.
Cn1c(/C=C/c2cccc([N+](=O)[O-])c2)c([N+](=O)[O-])c(=O)n(C)c1=O	94*	-20	84*	-2	32	52*	43*
O=C(CCl)Nc1cc(-c2ccccc2)nn1-c1ccccc1	66	-9	84*	2	20	62*	22
CCN(CC)CCN(C(=O)c1ccc([N+](=O)[O-])cc1)c1nc2ccc(OC)cc2s1	-11	-3	-26	2	-19	.	.
O=C(CCCN1C(=O)/C(=C/c2ccccc2)SC1=S)Nc1ccccc1O	15	.	95*	2	-3	88*	30
O=C1OCCC1Sc1nnc(-c2ccc(Cl)cc2Cl)o1 (configuration not stated)	1	3	77*	1	-4	62*	49*
O=C(CN1CCN(c2ncc(C(F)(F)F)cc2Cl)CC1)NCCNc1ncc(C(F)(F)F)cc1Cl	16	8	29	4	-5	.	.
CCOC1CCCc2oc(-c3ccsc3)c(-c3cnc(OC)nc3)c21 (configuration not stated)	.	.	.	0	.	.	.
COc1ccc(-n2nc3c(N4CCC(C(=O)NCc5cccc(C)c5)CC4)nnc(C)c3c2C)cc1	70	37	99*	-2	-15	45*	48*
CC(=O)NC(c1cccc(F)c1)c1nc(-c2csc3ccccc23)cs1 (configuration not stated)	.	.	.	0	.	.	.
CCCCCCn1cc(CN2CC(N(C)CCC)CS2(=O)=O)nn1 (configuration not stated)	.	.	.	-1	.	.	.
CC1(C(=O)O)CCCN1C(=O)c1cccc(C(F)(F)F)c1 (configuration not stated)	.	.	.	-1	.	.	.
COc1ccc(Cc2nc3ccc(C(=O)NC(C)Cc4ncccc4C)cc3o2)cc1OC (configuration not stated)	-1	-6	16	-1	-7	.	.
COc1ccc2sc3c(=O)[nH]c4ccccc4c3c2c1	19	41	72*	0	-6	74*	44*
COc1ccc(Cn2c(C)nc3c(c2=O)c2nc4ccccc4nc2n3Cc2ccco2)cc1	.	.	.	10	.	.	.
SMILES	Calb FLC	Beta apoptosis	Mdm2-MdmX inh	MPTP block	CSC inhib	Mdm2-MdmX conf	FLuc counter
CCC1=NN(C(=O)c2ccccc2Br)C(O)(c2ccc(Br)cc2)C1 (configuration not stated)	2	-1	10	0	-9	.	.
Oc1ccc2ccccc2c1C=NNc1ccccn1	.	.	.	2	.	.	.
O=C(NCc1cccnc1)c1c(O)c2cccc3c2n(c1=O)CCC3	-4	-7	71*	-2	-1	45*	31
Cc1nc(NC2=NCN(CCCN3CCOCC3)CN2)nc2c(C)cccc12	.	4	97*	0	5	96*	25
Cc1cc2c(cc1C)CSC(c1c(O)ccc3ccccc13)SC2	61	7	75*	4	112*	37	57*
COc1ccc(C)c2sc(NC(=O)CCS(=O)(=O)c3ccccc3)nc12	?	4	77*	0	0	69*	45*
O=C(c1cccs1)N(Cc1nc2sc3c(c2c(=O)[nH]1)CCCC3)C1CCCC1	4	1	87*	0	1	82*	38*
CCOC(=O)c1c(NC(=O)c2ccccc2N(C)S(=O)(=O)c2ccccc2)sc2c1CCCC2	-4	25	55*	3	69	60*	66*
COc1ccc(-n2nc(C(=O)NCCCN3CCCC3=O)c3c4ccccc4n(C)c3c2=O)cc1Cl	11	8	11	0	-11	.	.
COc1ccc([N+](=O)[O-])c(S(=O)(=O)c2ccc(Cl)cc2)n1	-37	83*	97*	7	39	95*	52*
CCOC(=O)C(Cc1ccc(O)c([N+](=O)[O-])c1)N1C(=O)c2ccccc2C1=O (configuration not stated)	.	.	.	-2	.	.	.
CCOC(=O)c1cc(-c2ccccc2)sc1NC(=O)c1ccc(OC)cc1	?	25	75*	.	-13	20	.
CC1=C(C(=O)N2CCOCC2)CC(CC(=O)NCC2CCCCC2)C(=O)N1Cc1ccc(C(C)(C)C)cc1 (configuration not stated)	.	.	.	0	.	.	.
CCC(C(=O)NC1CCCC1)n1nc(C)n2c(cc3occc32)c1=O (configuration not stated)	8	-5	4	0	-15	.	.
C[C@@]12C(=O)Nc3cc(Cl)ccc3C(=O)N1[C@H]1c3cc(Cl)ccc3OC[C@@H]1[C@@H]2c1ccccc1	.	-3	61*	1	.	26	.
C=CCOc1ccc(C(=O)Nc2ncn[nH]2)cc1	-22	-3	0	0	2	.	.
Cc1ccc(S(=O)(=O)N2CC3C(=O)C[C@@H](c4ccccc4)N(S(=O)(=O)c4ccccc4Cl)C3CC2c2ccccc2)cc1 (some centres not stated)	.	.	.	1	.	.	.

Bioassay records (PubChem BioAssay)
